Test results published in PubChem BioAssay AID624330 (Southern Research Specialized Biocontainment Screening …, 2012).
Screen size: about 340,000 compounds; about 2,100 (0.62%) were called active.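 Rule for the calls: active = first-screen hits whose inhibition reached a set limit at any dose in the follow-up dose series; inconclusive = inhibition above the set first-screen limit but never retested; inactive = the rest.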 A selection follows. Potency and affinity values are given separately.

Each compound was assayed against Rac GTPase-activating protein 1 (Homo sapiens) (UniProt Q9H0H5) (assay: blockers of MgcRacGAP-driven Rac1 GTP hydrolysis – biochemical, ADP Hunter fluorescence, primary and confirmatory, confirmation (AID 624330;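 note: fluorescence reports GDP produced by GAP-driven GTP hydrolysis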)). Details: MgcRacGAP-stimulated Rac1 GTP hydrolysis, at 30 µM, stronger effect = higher value, GST-tagged Rac1 F28L mutant substrate.
Rac GTPase-activating protein 1 (Homo sapiens), sequence (Q9H0H5 whole entry, looked up): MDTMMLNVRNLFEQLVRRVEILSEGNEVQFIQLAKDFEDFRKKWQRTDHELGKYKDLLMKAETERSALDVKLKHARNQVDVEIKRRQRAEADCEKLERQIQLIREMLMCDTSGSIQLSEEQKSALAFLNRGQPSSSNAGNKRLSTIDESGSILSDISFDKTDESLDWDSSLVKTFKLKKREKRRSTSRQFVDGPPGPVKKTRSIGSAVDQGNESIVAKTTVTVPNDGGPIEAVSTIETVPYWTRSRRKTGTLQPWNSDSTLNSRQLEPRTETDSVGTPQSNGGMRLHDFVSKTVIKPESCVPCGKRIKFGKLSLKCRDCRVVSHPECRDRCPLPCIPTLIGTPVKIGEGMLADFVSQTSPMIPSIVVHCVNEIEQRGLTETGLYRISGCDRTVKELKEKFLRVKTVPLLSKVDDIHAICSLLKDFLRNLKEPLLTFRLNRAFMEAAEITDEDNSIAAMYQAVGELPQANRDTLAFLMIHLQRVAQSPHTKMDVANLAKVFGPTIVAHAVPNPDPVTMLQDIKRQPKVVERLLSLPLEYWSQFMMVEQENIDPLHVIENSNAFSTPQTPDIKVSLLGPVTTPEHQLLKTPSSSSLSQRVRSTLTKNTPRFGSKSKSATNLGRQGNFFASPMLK

inhibition, inactive:
O=C(c1ccco1)N1CCc2ccccc21 3.81%, COCC(C)n1c(C)cc(C(=O)CSc2ncccn2)c1C (stereo not drawn) 8%, CN(CC1COc2ccccc2O1)C(=O)Cn1cc(C(F)(F)F)ccc1=O (stereo not drawn) 0.56%, CCCCN(C)C(=O)C1CCN(CCCc2ccccc2)CC1 21.2%, CCCCN(C)C(=O)C1CCN(Cc2cccnc2)CC1 27.6%, CCN(CC)C(=O)C1CCN(Cc2cccc(OCc3ccccc3)c2)CC1 19.6%, NC(=O)C1CCN(Cc2cccc(OCc3ccccc3)c2)CC1 21.4%, NC(=O)C1CCN(Cc2ccc(OCc3ccccc3)cc2)CC1 21.3%, CCN(CC)C(=O)C1CCN(Cc2ccc(OCc3ccccc3)cc2)CC1 15.5%, CCc1c(O)nc(SCC(=O)N2CCOCC2)n(-c2ccccc2)c1=O 9.22%, Cc1cc(NC(=O)COC(=O)CNC(=O)c2cccs2)c([N+](=O)[O-])cc1C 10.5%, O=C1OC(c2ccc(F)cc2)=N/C1=C\c1ccc(Br)o1 12.2%, NC(=O)CC(NC(=O)c1ccccc1)c1ccc(N2CCN(c3ccccn3)CC2)c([N+](=O)[O-])c1 (stereo not drawn) 6.77%, CC(C)CCNC(=O)CCCCn1c(=O)[nH]c2ccsc2c1=O 1.12%, CCn1cc(C(=O)NC2CCCCC2)c(=O)c2ccc(C)nc21 6.08%, CCOc1ccccc1OCCCCOc1ccccc1F 8.35%, CCOc1ccccc1C(=O)N[C@H](C(=O)NNC(=O)c1cccs1)C(C)C 2.5%, Cc1ccc(C)c(SCC(=O)NC(=O)NCc2ccccc2)c1 6.96%, Cc1ccc(NC(=O)N2CCCC2C(=O)Nc2ccc(-n3cnnn3)c(C)c2)cc1 (stereo not drawn) -9.47%, CS(=O)(=O)N1CCN(C(=O)NC23CC4CC(CC(C4)C2)C3)CC1 -2.26%, CN1CCCN(C2C3CC4CC(C3)CC2C4)CC1 (stereo not drawn) 14.8%, C/C(=N/OCC(=O)Nc1ccc(C)cc1C)c1cccs1 17%, O=c1cc(-c2ccccc2[N+](=O)[O-])oc2ccccc12 4.61%, Nc1c([N+](=O)[O-])c(=O)oc2ccccc12 3.99%, CN(C)S(=O)(=O)c1cccc(C(=O)c2nccn2C)c1 2.41%, Cc1ccc(C(=O)Nc2ncc(C)s2)s1 3.92%, Cc1ccc(-c2nc(C=Nc3ccc(O)cc3)c(O)o2)cc1 19%, Cc1ccsc1C=Nc1ccc(O)cc1 18.4%, COc1ccccc1NS(=O)(=O)c1cc(NC(=O)c2ccc(Cl)nc2)ccc1N1CCCC1 9.85%, CCn1nc(C)c(NC(=O)CSc2nnc(-c3ccco3)n2C)c1C 5.76%, Cc1nn(CCCC(=O)Nc2cnn(Cc3ccc(F)cc3)c2)c(C)c1[N+](=O)[O-] -3.65%, CC(C)c1ccc(NC2CCCN(C(=O)c3cccc(N4CCNC4=O)c3)C2)cc1 (stereo not drawn) 9.26%, Cc1ccc(NC2CCCN(C(=O)c3ccc(C)c(N4CCNC4=O)c3)C2)cc1C (stereo not drawn) 15.1%, Cc1ccc(C(=O)N2CCCC(Nc3cccc(F)c3)C2)cc1N1CCNC1=O (stereo not drawn) 7.34%, O=C(c1cccc(N2CCNC2=O)c1)N1CCCC(Nc2cccc(F)c2)C1 (stereo not drawn) -0.6%, COc1cccc(C(=O)N2CCCC(Nc3ccc(C)c(C)c3)C2)c1 (stereo not drawn) 16.7%, COc1cc(OC)cc(C(=O)N2CCCC(Nc3ccc(F)cc3)C2)c1 (stereo not drawn) 3.07%, CC(C)CNc1nc(N)c([N+](=O)[O-])c(NC2CCCCC2)n1 9.84%, CCc1nn2c(=O)cc(CSCC(=O)Nc3ccccc3Cl)nc2s1 10.2%, Cc1ccc(CN2CCN(Cc3ccc(OC(C)C)cc3)CC2CCO)o1 (stereo not drawn) 8.44%, Cc1cccnc1NC(=O)CCCNC(=O)c1ccc(Cl)cc1 5.51%, Oc1cccc(CCc2ccccn2)c1 -0.46%, Nc1ccc(CCc2ccccn2)cc1 -1.15%, O=C(COc1ccc(Cl)cc1)OCC(=O)N1CCCCCC1 11.4%, COCCNC(=O)COc1cccc(Oc2ccccc2)c1 12.7%, O=C(COC(=O)COc1ccccc1)NCc1ccco1 5.42%, COc1ccc(OCC(=O)OCC(=O)NCc2ccco2)cc1 5.26%, COCCNC(=O)COc1ccc(Oc2ccccc2)cc1 8.68%, O=C(COc1ccc(Cl)cc1)OCC(=O)N1CCCC1 8.63%, Cc1ccc(CNC(=O)C2CCC(CNS(=O)(=O)c3cccs3)CC2)cc1 (stereo not drawn) 5.1%, Cc1cccc(NC(=O)CNC(=O)c2ccc(-n3cncn3)c([N+](=O)[O-])c2)c1C 0.04%, Cc1cc(OC(C)C(=O)NCc2cccnc2)c2c(C)cc(=O)oc2c1 (stereo not drawn) 3.28%, CC(NS(=O)(=O)c1ccc2c(c1)C(C)(C)C(=O)N2C)c1ccccc1 (stereo not drawn) 3.16%, N/C(=N\c1nc2c(c(=O)[nH]1)CCC2)Nc1ccccc1C(F)(F)F -0.36%, Cn1c(=O)[nH]c(=O)c2c1nc(Br)n2Cc1ccc(Cl)cc1 8.01%, CSc1nc2c(c(=O)[nH]c(=O)n2C)n1Cc1ccc(Cl)cc1 11.4%, O=C(O)CCC(=O)Nc1cccc(-c2nc3ccccc3o2)c1 -9.77%, CCN(CC)S(=O)(=O)c1ccc2c(c1)c(=O)c(C(=O)N1CCN(c3ccccc3)CC1)cn2C 1.44%, CCN(CC)CCN1c2ccccc2Sc2ccc3ccccc3c21 10.6%, CN(C)CCCN1c2ccccc2Sc2ccc3ccccc3c21 15.1%, OC(CNCC1(N2CCCCC2)CCCCC1)COc1ccc(Cl)cc1Cl (stereo not drawn) 17.6%, COc1cc(C(C)=O)ccc1OCC(O)CNCC1(N2CCCCC2)CCCCC1 (stereo not drawn) 27.1%, O=C(NCC1CCCO1)c1cc(C(=O)C2CCCCC2)c[nH]1 (stereo not drawn) 4.74%, CCCCCOC(=O)CSc1nc2c(c(=O)[nH]c(=O)n2C)n1Cc1ccc(Cl)cc1 1.35%, O=C(CSc1ccc(-c2ccco2)nn1)Nc1ccc(F)cc1F 9.4%, COc1ccc(/C=C/C(=O)CCC(=O)O)cc1 2.46%, Cc1ccc(N2CC3=C(C2=O)C(c2ccccc2)NC(=O)N3C)cc1 (stereo not drawn) 6.8%, CN1C(=O)NC(c2ccc(O)cc2)C2=C1CN(c1ccccc1)C2=O (stereo not drawn) 10.4%, CSc1ccccc1NC(=S)Nc1cc(C)cc(C)c1 9.21%, COc1ccc(S(=O)(=O)N2CCOCC2)cc1NC(=O)Cc1ccccc1Cl 5.39%, CCN(CC)c1ccc(NC(=O)c2cncc(Br)c2)cc1 30.6%, CCN(CC)c1ccc(CNc2ccc(Br)cn2)cc1 4.81%, O=S(=O)(Nc1nc2c(s1)CCCC2)c1ccc2ccccc2c1 8.29%, CCc1ccc(C(=O)OCC(=O)Nc2cccc(S(=O)(=O)NC3=NCCCCC3)c2)cc1 5.3%, O=S(=O)(NC1=NCCCCC1)c1ccc2ccccc2c1 2.56%, Nc1nc2cc(S(=O)(=O)NC3=NCCCCC3)ccc2s1 38.9%, Cc1ccc(-c2cc(C(=O)N3CCCC3)c3ccccc3n2)s1 3.87%, CCCCn1c(N)c(N(CCOC)C(=O)CSc2ccc([N+](=O)[O-])cc2)c(=O)[nH]c1=O 9.47%, CC1CC1C(=O)OCC(=O)NNC(=O)c1ccc([N+](=O)[O-])cc1 (stereo not drawn) 2.78%, Cc1ccc(-c2cc(C(=O)N/N=C/c3c(C)nn(-c4ccccc4)c3C)n[nH]2)s1 3.04%, CC(C)NC(=O)N(C)C[C@H]1Oc2ccc(NS(=O)(=O)c3cn(C)cn3)cc2C(=O)N([C@H](C)CO)C[C@@H]1C 12.3%, Cc1cc(Br)ccc1NCc1ccccn1 23.4%, O=C(CN1CCN(S(=O)(=O)c2ccc(Br)cc2)CC1)Nc1ccc(F)cc1F 7.71%, CC1(C)CNc2cc([N+](=O)[O-])ccc2S1 9.53%, CC1(C)CC(=S)Nc2ccccc2S1 2.74%, CSc1ncccc1C(=O)NC1CCCc2c1cnn2-c1ccc(C)c(C)c1 (stereo not drawn) 3.32%, CCOc1cc(C=NN2CCCCCC2)ccc1O 30.4%, CCOc1cc(/C=N/n2cnnc2)cc(Br)c1O 14.1%, CCOc1cc(/C=N/n2c(C)nc3sc(C)c(C)c3c2=O)ccc1O 10%, CCOc1cc(/C=N/N=C/c2ccc(O)c(OCC)c2)ccc1O 9.66%, CN(C)c1nc(C(=O)O)nc(N2CCOCC2)n1 7.25%, CN(C(=O)c1ccc(NC(=O)Cc2ccc(NC(=O)C3CCCN(C(=O)C4CCCCC4)C3)cc2)cc1)C1CCCC1 (stereo not drawn) 9%, O=C(Nc1cccc(NS(=O)(=O)c2ccc(S(=O)(=O)NC3CC3)cc2)c1)c1ccccn1 11.8%, NC(=O)CSc1nnc(NC(=O)c2cccc(S(=O)(=O)N3CCCCC3)c2)s1 7.47%, Cc1c(Cl)cccc1NC(=S)NC1CCCC1 8.99%, c1csc(-c2csc(-c3cccs3)n2)c1 7.41%, Cc1cc(O)ccc1Nc1nc(-c2cccnc2)cs1 28.4%, Nc1nc(-c2cccs2)cs1 18.1%, CN(C(=O)c1cccnc1)c1nc(-c2ccccc2)cs1 0.25%, Oc1ccc(Nc2nc(-c3cccs3)cs2)cc1 19.4%, CN(C(=O)c1ccco1)c1nc(-c2ccccc2)cs1 8.31%, c1ccc(-c2nc(-c3cccnc3)cs2)cc1 7.12%, CN(c1nc(-c2ccccc2)cs1)C1CCS(=O)(=O)C1 (stereo not drawn) 8.88%
